Assays:
Settings in all cases: concentration: 1 μM, replicates: in singlicate; n = 1
[1] = tested on: PDPK1
[2] = tested on: PFTAIRE2
[3] = tested on: T1, PFTK1
T1 construct: gene CDK14

[4] = tested on: PHKG1
[5] = tested on: PHKG2
[6] = tested on: PIK3C2B
[7] = tested on: PIK3C2G
[8] = tested on: PIK3CA
[9] = tested on: PIK3CB
[10] = tested on: PIK3CD
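Further: KINOMEscan kinase panel screen.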

Compound	%Inh [1] [%]	%Inh [2] [%]	%Inh [3] [%]	%Inh [4] [%]	%Inh [5] [%]	%Inh [6] [%]	%Inh [7] [%]	%Inh [8] [%]	%Inh [9] [%]	%Inh [10] [%]
COc1ccc(-c2cc3c(C)nc(N)nc3n([C@H]3CC[C@H](OCCO)CC3)c2=O)cn1	0	0	0	7	0	98.1	98.1	100	100	96.6
CN1C(=O)C(Nc2cc(Cl)c(O)c(Cl)c2)=C(c2ccc(Cl)cc2)C1=O [SB-404321]	0	0	0	0	0	0	0	0	0	0
C[C@@H]1CC[C@H](C(=O)NC2CCCCC2)CN1c1cc(-c2ccc3c(N)n[nH]c3c2)nc(N)n1 [GSK2291363]	95.3	26	27	0	17	0	0	0	0	0
Nc1ncnc2c1ncn2-c1cccc(F)c1 [SKF-97560]	7	0	20	5	0	0	35	0	0	0
Cc1c(Cn2c(C)nn3c(=O)cc(N4CCO[C@H](C)C4)nc23)cccc1C(F)(F)F [GSK2373690]	0	10	11	3	0	0	0	0	96.7	65
Nc1ncnc2c1ncn2-c1ccc(Cl)cc1 [AH2635]	0	0	17	0	0	0	0	0	0	0
CCC(=O)c1c(-c2ccccc2)c2cc(Cl)ccc2c(=O)n1Cc1cc(S(C)(=O)=O)n(CC(F)F)n1	0	0	0	0	7	0	0	0	16	0
CCn1c(-c2nonc2N)nc2ccccc21 [SB-693162/GW549034]	0	0	17	21	16	0	0	0	62	0
Nc1nccc2scc(-c3ccc4c(c3)CCN4C(=O)Cc3ccccc3)c12 [GSK2576924]	19	25	23	0	12	5	0	0	0	4
COc1cccc(C2=C(N(C)c3ccccc3)C(=O)NC2=O)c1 [SB-334865]	0	0	20	0	0	0	0	0	0	0
COc1cccc(C2=C(Nc3cccc(C(=O)O)c3)C(=O)NC2=O)c1 [SB-390770]	0	13	0	0	1	0	22	8	0	32
COc1cc2ncn(-c3cc(OCCCc4ccccc4)c(C(N)=O)s3)c2cc1OC [GSK205189]	11	8	34	2	20	8	0	0	0	0
Nc1ncnc2c1ncn2-c1cccc2ccccc12 [SKF-97184]	0	0	1	0	0	7	0	2	0	0
CCS(=O)c1ccc(-c2coc3ccc(-c4nnc(C)o4)cc23)cc1 (centres unmarked)	0	0	9	0	0	0	15	0	32	12
CCC(=O)c1c(-c2ccccc2)c2cc(Cl)ccc2c(=O)n1Cc1cc(C(=O)NC2CC2)n(C)n1	0	0	0	0	0	0	37	0	21	14
Nc1n[nH]c2ncc(-c3ccccc3)cc12 [SB-517081]	0	7	10	0	0	3	0	0	0	0
CC(C)(C)c1ccc(C(=O)Nc2cn3cc(-c4ccccc4)ccc3n2)cc1	0	0	0	4	2	0	0	0	14	0
OCCCNc1nccc(-c2c(-c3cccc(C(F)(F)F)c3)nn3cc(C(F)(F)F)ccc23)n1 [GW630813]	0	1	18	0	5	0	0	0	0	0
COc1cc(Nc2nccc(N3CCC(NC(=O)C(C)c4ccc(Cl)cc4)C3)n2)cc(OC)c1OC (centres unmarked) [GSK1379757]	0	11	6	0	0	10	0	6	0	0
Cc1cccc(-c2cc(-c3c[nH]nc3-c3ccccn3)ccn2)c1 [GW679395]	0	1	11	0	0	1	0	0	0	0
Cl.NS(=O)(=O)c1cccc(Nc2cc(-c3ccc(F)cc3)n[nH]2)c1 [GW824645]	0	24	9	0	0	0	0	11	0	0
CCC(=O)c1c(-c2ccccc2)c2cc(Cl)ccc2c(=O)n1Cc1cc(S(C)(=O)=O)n(CCC(C)(C)O)n1	0	0	12	18	0	41	52	32	26	36
COc1cc(Nc2ccnc3ccc(C(F)(F)F)cc23)cc(OC)c1OC [GW577382]	32	8	0	3	0	0	0	0	0	0

Compound	%Inh [1] [%]	%Inh [2] [%]	%Inh [3] [%]	%Inh [4] [%]	%Inh [5] [%]	%Inh [6] [%]	%Inh [7] [%]	%Inh [8] [%]	%Inh [9] [%]	%Inh [10] [%]
O=C(Nc1n[nH]c2nc(-c3ccccc3)c(Br)cc12)C1CC1 [SB-708998]	20	1	7	0	0	0	9	0	0	3
O=C(Nc1ccc2c(c1)OCO2)NC1CCN(c2ccnc(NCc3ccc(F)cc3)n2)CC1 [GSK1379859]	0	10	14	0	0	0	0	0	0	0
Cc1nnc(-c2ccc3ncn(-c4ccc(S(C)=O)cc4)c3c2)o1 (centres unmarked)	0	12	14	0	0	0	0	0	2	38
COC(=O)c1c(-c2ccccc2)c2cc(Br)ccc2c(=O)n1Cc1ccc(NC(=O)CCC(=O)O)cc1	0	17	0	0	0	0	1	0	24	0
Cc1cc(Nc2nc(-c3cccc(C)n3)nc3ccccc23)ccn1 [GW872411]	0	0	10	0	0	0	0	0	0	0
CCc1nc(-c2cccc(C)c2)c(-c2ccncc2)s1	1	0	14	0	9	0	3	0	4	0
COc1cc2ncn(-c3cc(OCc4ccncc4)c(C(N)=O)s3)c2cc1OC [GSK336313]	0	27	16	0	0	0	0	1	0	0
Cc1nn2c(=O)cc(N3CCOCC3)nc2n1Cc1cccc(Cl)c1Cl [GSK2342769]	0	0	91.7	7	0	89	56	5	89	99.6
CCC(=O)c1c(-c2ccccc2)c2cc(Cl)ccc2c(=O)n1Cc1cc(S(C)(=O)=O)n(CC(N)=O)n1	31	0	11	0	0	0	0	0	0	0
COC(=O)c1c(-c2ccccc2)c2cc(Br)ccc2c(=O)n1Cc1ccc(S(C)(=O)=O)cc1	0	7	0	24	13	7	11	7	28	0
Cc1ccc(-c2ccc3c(ccc4sc5c(c43)NC[C@@H](C)N=C5N(C)C)n2)cn1	0	0	0	0	0	0	0	0	55	15
O=c1cc(N2CCOCC2)nc2n(Cc3ccc(F)c(Cl)c3)ccn12 [GSK2297099]	0	62	14	0	0	31	0	11	96.2	75
O=C(NCc1cccs1)c1cc(C(=O)c2c(Cl)cccc2Cl)c[nH]1 [GW823670]	0	0	55	2	0	0	0	0	0	0
COc1ccc(Nc2nccc(N3CCC(NS(=O)(=O)c4ccc(NC(C)=O)cc4)C3)n2)cc1 (centres unmarked) [GSK1379729]	9	17	20	18	0	7	6	4	0	27
CN(C)c1cc(-c2ccc3c(N)n[nH]c3c2)nc(N)n1 [GSK2219329]	–	0	11	0	0	0	0	0	0	0
Nc1nc(N)c2nc(-c3ccccc3)[nH]c2n1 [SKF-12778]	14	6	9	0	0	0	68	6	0	21
CCc1ccc(-c2ccc3c(c2)-c2nn(C)cc2S(=O)(=O)N3C)cc1	23	0	9	0	0	0	0	0	0	0
COc1cc(Nc2nccc(N3CCC(NC(=O)C4COc5ccccc5O4)C3)n2)cc(OC)c1OC (centres unmarked) [GSK1379761]	2	2	26	12	18	10	0	0	0	42
COc1cccc(-n2cnc3c(N)ncnc32)c1 [SKF-97416]	0	0	0	34	0	0	34	21	32	54
O=C(Nc1n[nH]c2nc(-c3ccccc3)c(Cl)cc12)C1CC1 [SB-734909]	0	0	6	0	7	35	10	12	13	17
Cc1nnc(-c2ccc(C)c(-c3ccc(C(=O)O)cc3)c2)o1 [GW608005]	4	11	0	2	0	0	3	0	0	6
Cc1ccc(Oc2ccc(Nc3ncnc4cc[nH]c34)cc2C)cn1	25	7	0	0	0	24	60	5	57	54
CCn1c(-c2ccoc2)nc2cnccc21 [SB-733887]	0	15	0	0	0	6	0	0	0	0

Compound	%Inh [1] [%]	%Inh [2] [%]	%Inh [3] [%]	%Inh [4] [%]	%Inh [5] [%]	%Inh [6] [%]	%Inh [7] [%]	%Inh [8] [%]	%Inh [9] [%]	%Inh [10] [%]
O=C(Nc1n[nH]c2cc(-c3ccccc3F)ccc12)C1CC1 [SB-733371]	0	12	0	0	0	2	3	0	18	0
Nc1nc(-c2ccccc2F)c(-c2ccnc3ccccc23)s1 [GW560459]	0	12	5	7	0	0	0	0	0	12
COc1cc2ncn(-c3cc(OCc4ccncc4Br)c(C(N)=O)s3)c2cc1OC [GW854278]	0	0	0	8	1	54	12	0	0	5
COc1ccc(-c2cc3c(C)nc(N)nc3n([C@H]3CC[C@H](O)CC3)c2=O)cn1	0	0	0	9	1	99.6	98.8	99.7	100	94.1
COc1cc2nccc(Nc3cccc(Oc4ccccc4)c3)c2cc1OC.Cl [GW284543]	0	31	2	2	0	39	0	0	0	55
O=C(NCCNc1ccnc(Nc2ccc(F)cc2)n1)Nc1ccc2c(c1)OCO2 [GSK1379882]	0	25	0	8	7	7	0	7	0	0
FC(F)(F)c1ccc(-c2ncn(CCCN3CCOCC3)c2-c2ccncc2)cc1 [SB-217780]	0	40	0	1	4	0	0	0	4	0
COc1cc(OC)cc(-c2cc3cnc(N)nc3nc2NC(=O)NC(C)(C)C)c1	0	0	0	13	0	65	74	0	32	0
O=C1NC(=O)C(c2ccccc2)=C1Nc1cccc(O)c1 [SB-390534]	0	10	0	0	0	2	4	0	0	0
COC(=O)c1c(-c2ccccc2)c2cc(C)ccc2c(=O)n1Cc1ccccc1	0	0	2	0	15	0	0	0	0	0
CCS(=O)(=O)c1ccc(OC)c(Nc2ncc(-c3ccc(F)cc3)o2)c1.Cl [GW591947]	0	9	1	0	0	0	0	0	0	0
COc1cc2ncn(-c3cc(OCc4ccc(S(C)(=O)=O)cc4)c(C(N)=O)s3)c2cc1OC [GW869979]	0	0	0	10	0	0	29	0	30	16
COc1cc2nccc(Nc3ccc(OCc4ccc(NC(C)=O)cc4)cc3)c2cc1OC.Cl [GW440135]	22	77	0	0	5	17	0	7	0	0
CN1C(=O)C(Nc2ccccc2)=C(c2ccccc2)C1=O [SB-300079]	0	0	1	11	0	0	16	25	0	0
Cc1ccccc1COc1cc(-n2cnc3cc(Cl)ccc32)sc1C(N)=O [GW813349]	0	0	0	0	0	24	17	21	0	0
CCC(=O)c1c(-c2ccccc2)c2cc(Cl)ccc2c(=O)n1Cc1ccc(C(=O)O)cc1	0	0	0	0	0	0	0	0	3	0
COc1ccc(-n2cnc3c(N)ncnc32)cc1 [SKF-97236]	12	20	17	0	0	0	27	2	9	0
Nc1n[nH]c2nnc(-c3ccccc3)c(-c3ccccc3)c12 [GW554060]	3	8	19	5	0	0	0	0	47	8
Cc1cccc(-c2nc(Nc3ccc4c(cnn4C)c3)c3ccccc3n2)n1 [GW876731]	37	10	22	0	0	0	44	0	3	61
Cl.c1ccc(Cn2cnc3cc(Nc4ncnc5ccccc45)ccc32)cc1 [GW272142]	0	16	23	0	1	3	0	1	71	0
Cc1nc(N(C)[C@H]2CN(C(=O)CC#N)CC[C@H]2C)c2cc[nH]c2n1	0	0	0	0	13	0	10	0	0	12
COc1ccc(CNC(=O)NC2CCN(c3ccnc(Nc4ccc(F)cc4)n3)C2)cc1 (centres unmarked) [GSK1379706]	0	0	1	7	0	0	0	2	0	8
CCCC(=O)Nc1n[nH]c2ncc(-c3cccc4ccccc34)cc12 [SB-642057]	0	23	39	0	2	7	0	13	0	0

Source: publication PMC5540273 (PLoS ONE, 2017)
